Data taken from PubChem BioAssay (NCATS).
Results filed as inconclusive are left out. Activity calls are given as the source filed them. Calls follow the shape of the dose curve; as a rule, active = well fitted curve in the direction sought with a large enough effect; inconclusive = small, poorly fitted or top-dose-only effect, or another doubt; inactive = no such curve, though single readings can be large; an effect the other way counts as inactive or inconclusive.

Experiments:
CRL-7250 = normal cell line; assay: Cytotoxic Profiling of Annotated Libraries Using Quantitative High-Throughput Screening (AID 1296008); details: Five cell lines viability, CellTiter-Glo ATP luminescence, 48-72 h; max response: hits give low values; also: nearly all actives have a fitted effect of over 60% in size; also: potency is read from the fitted curve at half-maximal effect; as to max response: % is scaled to controls: 0 for no effect and ±100 for the full control effect
How it was run: (§1)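 Cytotoxicity was measured as CellTiter-Glo ATP luminescence, read after 10 min at room temperature. Compound treatment of the cells lasted 48 or 72 hr at 37 degrees Celsius in a qHTS format.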

HEK293 = assay: as above; details: Five cell lines viability, CellTiter-Glo ATP luminescence, 48-72 h; max response: hits give low values
How it was run: as §1

HaCat [1] = assay: as above; details: Five cell lines viability, CellTiter-Glo ATP luminescence, 48-72 h; max response: hits give low values
How it was run: as §1

KB-3-1 = assay: as above; details: Five cell lines viability, CellTiter-Glo ATP luminescence, 48-72 h; max response: hits give low values
How it was run: as §1

NIH3T3 [2] = assay: as above; details: Five cell lines viability, CellTiter-Glo ATP luminescence, 48-72 h; max response: hits give low values
How it was run: as §1

MCC-13 = assay: qHTS assay to identify novel small-molecules to repurpose for Merkel cell carcinoma treatment (AID 1296009); details: MCC and control cell lines, CellTiter-Glo viability, 72 h; series mostly up to 46 µM; also: nearly all actives have a fitted effect of over 60% in size; also: potency is read from the fitted curve at half-maximal effect
How it was run: (§2)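 72 hr, 37 degree celsius; NPC 8-pt / MIPE 11-pt dose response; compound pinned in DMSO; CellTiter-Glo, 10 min RT, luminescence; normalized to no-cell and DMSO controls.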

MCC-26 = assay: as above; details: MCC and control cell lines, CellTiter-Glo viability, 72 h; series mostly up to 46 µM
How it was run: as §2

MKL-1 = assay: as above; details: MCC and control cell lines, CellTiter-Glo viability, 72 h; series mostly up to 46 µM
How it was run: as §2

MKL-2 = assay: as above; details: MCC and control cell lines, CellTiter-Glo viability, 72 h; series mostly up to 46 µM
How it was run: as §2

UISO = assay: as above; details: MCC and control cell lines, CellTiter-Glo viability, 72 h; series mostly up to 46 µM
How it was run: as §2

WaGa = assay: as above; details: MCC and control cell lines, CellTiter-Glo viability, 72 h; series mostly up to 46 µM
How it was run: as §2

TAB109 = assay: qHTS profiling for inhibitors of Plasmodium falciparum proliferation (AID 504749); details: P. falciparum in erythrocytes, SYBR Green DNA, 72 h; series mostly up to 28.7 µM
How it was run: (§3)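 Infected RBCs, 0.3% parasitemia/2.5% Hct final; cpd 72 h, 37 C, 5% CO2; lysis buffer with saponin/triton/SYBR Green I, o/n RT dark; FI 485/535; norm. to artemisinin (0.29 uM) and DMSO.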

TAB113 = assay: as above; details: P. falciparum in erythrocytes, SYBR Green DNA, 72 h; series mostly up to 28.7 µM
How it was run: as §3

TAB165 = assay: as above; details: P. falciparum in erythrocytes, SYBR Green DNA, 72 h; series mostly up to 28.7 µM
How it was run: as §3

W2 = assay: as above; details: P. falciparum in erythrocytes, SYBR Green DNA, 72 h; series mostly up to 28.7 µM
How it was run: as §3

HEK293T = assay: qHTS assay to identify novel small-molecules to repurpose for Merkel cell carcinoma treatment (AID 1296009); details: MCC and control cell lines, CellTiter-Glo viability, 72 h; at 44.8 µM (top of the series); also: nearly all actives have a fitted effect of over 60% in size; also: potency is read from the fitted curve at half-maximal effect
How it was run: as §2

NIH3T3 [3] = assay: as above; details: MCC and control cell lines, CellTiter-Glo viability, 72 h; at 44.8 µM (top of the series) unless noted
How it was run: as §2

C33A = assay: Primary qHTS to identify gynecologic anti-cancer compounds using libraries of approved drugs and bioactive compounds (AID 1345084); details: Gynecologic cancer cell panel viability, ATPlite luminescence, 48 h; series mostly up to 57.5 µM; also: % is scaled to controls: 0 for no effect and ±100 for the full control effect; nearly all actives have a fitted effect of over 55% in size
How it was run: (§4)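 Cell viability after 48 h drug treatment, ATPlite luminescence readout; five doses.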

CAOV3 = assay: as above; details: Gynecologic cancer cell panel viability, ATPlite luminescence, 48 h; series mostly up to 57.5 µM
How it was run: as §4

HACAT [4] = assay: qHTS assay to identify novel small-molecules to repurpose for Merkel cell carcinoma treatment (AID 1296009); details: MCC and control cell lines, CellTiter-Glo viability, 72 h; at 44.8 µM (top of the series) unless noted; also: nearly all actives have a fitted effect of over 60% in size; also: potency is read from the fitted curve at half-maximal effect
How it was run: as §2

O=C(Nc1cc(Cl)cc2c1[nH]c1cnccc12)c1cccnc1
inactive: max response (CRL-7250) -0.841% | max response (HEK293) 3.08% | max response (HaCat [1]) -0.0712% | max response (KB-3-1) -1.81% | max response (NIH3T3 [2]) 2.41% | Potency (MCC-13) | Potency (MCC-26) | Potency (MKL-1) | Potency (MKL-2) | Potency (UISO) | Potency (WaGa)

Nc1ncnc2c1ncn2[C@@H]1O[C@H](CO)C[C@@H]1O
active: Potency (WaGa) 14.8 µM
inactive: max response (CRL-7250) -11.4% | max response (HEK293) -3.58% | max response (HaCat [1]) -0.663% | outcome (KB-3-1) | max response (NIH3T3 [2]) -2.75% | Potency (MCC-13) | Potency (MCC-26) | Potency (MKL-1) | Potency (MKL-2) | Potency (UISO)

CN1[C@@H]2CCC[C@@H]1CC(NC(=O)c1nn(C)c3ccccc13)C2 (stereo partly drawn)
inactive: max response (CRL-7250) -0.159% | max response (HEK293) -2.4% | max response (HaCat [1]) -5.72% | max response (KB-3-1) 1.46% | max response (NIH3T3 [2]) 0.235% | Potency (MCC-13) | Potency (MCC-26) | Potency (MKL-1) | Potency (MKL-2) | Potency (UISO) | Potency (WaGa)

CC(=O)N[C@@H](CS)C(=O)O
inactive: outcome (TAB109) | Potency (TAB113) | Potency (TAB165) | Potency (W2) | max response (CRL-7250) -25.8% | outcome (HEK293) | max response (HaCat [1]) -16.4% | max response (KB-3-1) 0.129% | outcome (NIH3T3 [2]) | outcome (HEK293T) | Potency (MCC-13) | Potency (MCC-26) | Potency (MKL-1) | Potency (MKL-2) | outcome (NIH3T3 [3]) | Potency (UISO) | Potency (WaGa) | Potency (C33A) | Potency (CAOV3)

CN(C)c1cc(NC(=O)CNC(C)(C)C)c(O)c2c1C[C@@H]1C[C@H]3[C@H](N(C)C)C(=O)C(C(N)=O)=C(O)[C@@]3(O)C(=O)C1=C2O
inactive: max response (CRL-7250) -28.8% | max response (HEK293) 4.51% | max response (HaCat [1]) 1.33% | max response (KB-3-1) -10.5% | max response (NIH3T3 [2]) -1.41% | Potency (MCC-13) | Potency (MCC-26) | Potency (MKL-1) | Potency (MKL-2) | Potency (UISO) | Potency (WaGa) | Potency (C33A) | Potency (CAOV3)

O=C(O)C(O)Cc1ccc(O)c(O)c1 (stereo not drawn)
inactive: max response (CRL-7250) -24.8% | outcome (HEK293) | max response (HaCat [1]) -1.88% | max response (KB-3-1) 5.06% | max response (NIH3T3 [2]) -0.893% | outcome (HEK293T) | Potency (MCC-13) | Potency (MCC-26) | Potency (MKL-1) | Potency (MKL-2) | Potency (UISO) | Potency (WaGa)

O=C1Nc2ccc(Cl)cc2C(C#CC2CC2)(C(F)(F)F)O1 (stereo not drawn)
inactive: outcome (TAB109) | Potency (TAB113) | Potency (W2) | max response (CRL-7250) -18.6% | max response (HEK293) -29.6% | outcome (HaCat [1]) | max response (KB-3-1) -17.5% | max response (NIH3T3 [2]) -6.53% | outcome (HACAT [4]) | Potency (MCC-13) | Potency (MKL-1) | Potency (MKL-2) | Potency (UISO) | Potency (WaGa)

CC(C)C(C)C=CC(C)C1CCC2C3=CC=C4CC(O)CCC4(C)C3CCC21C (stereo not drawn)
inactive: max response (CRL-7250) -1.32% | max response (HEK293) 4.56% | max response (HaCat [1]) -0.819% | max response (KB-3-1) 1.29% | max response (NIH3T3 [2]) -6.24% | Potency (MCC-13) | Potency (MCC-26) | Potency (MKL-1) | Potency (MKL-2) | Potency (UISO) | Potency (WaGa)

CO[C@H]1C(=O)[C@]2(C)[C@@H](OC)C[C@H]3OC[C@@]3(OC(C)=O)[C@H]2[C@H](OC(=O)c2ccccc2)[C@]2(O)C[C@H](OC(=O)[C@H](O)[C@@H](NC(=O)OC(C)(C)C)c3ccccc3)C(C)=C1C2(C)C
active: Potency (KB-3-1) 0.0008 µM
inactive: max response (CRL-7250) -47% | max response (HEK293) -66.4% | max response (HaCat [1]) -71.6% | max response (NIH3T3 [2]) -69.8% | Potency (MCC-13) | Potency (MCC-26) | Potency (MKL-1) | Potency (MKL-2) | Potency (UISO) | Potency (WaGa)
